Experimental data published in PubChem BioAssay AID624377 (The Scripps Research Institute Molecular Screening Center, 2012).
The campaign covered roughly 360,000 compounds. About 680 (0.19%) were called active. The sample holds actives, similar compounds and a random draw of the others, so the mix is not that of the screen. No stated cut-off is given here; in the data, active means inhibition above about 25%; inactive means the rest.

Molecular target: Arf-GAP with SH3 domain, ANK repeat and PH domain-containing protein 1 (Homo sapiens) (UniProt Q9ULH1)
Sequence (Q9ULH1 325-724 limits assumed): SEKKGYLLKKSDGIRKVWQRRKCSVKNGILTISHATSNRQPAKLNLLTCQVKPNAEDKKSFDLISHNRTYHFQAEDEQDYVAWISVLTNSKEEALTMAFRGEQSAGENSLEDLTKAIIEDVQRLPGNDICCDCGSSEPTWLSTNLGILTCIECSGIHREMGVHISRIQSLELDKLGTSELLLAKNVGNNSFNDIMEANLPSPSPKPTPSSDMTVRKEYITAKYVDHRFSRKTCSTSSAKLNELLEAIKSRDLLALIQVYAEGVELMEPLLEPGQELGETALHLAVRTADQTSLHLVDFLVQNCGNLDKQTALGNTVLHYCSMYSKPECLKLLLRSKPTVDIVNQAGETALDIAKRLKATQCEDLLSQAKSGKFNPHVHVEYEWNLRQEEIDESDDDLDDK
Experiment: inhibitors of human ASAP1 ArfGAP activity, primary screen, biochemical, fluorescence polarization (AID 624377);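 further: 0% = vehicle with enzyme and substrate and 100% = no enzyme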
Settings: ASAP1-stimulated ARF1 GTP hydrolysis, GDP FP detection; at 16.5 µM; hits give high values

inhibition, active:
Cc1ccc2nc(SCC(=O)N3CC(C)OC(C)C3)nc(=O)n2c1 (stereo unspecified) 40.7%
Cc1cccc(-n2ncc(Cl)c(Cl)c2=O)c1 24.7%

inhibition, inactive:
CC1CCCN(c2cccc3c2S(=O)(=O)N(Cc2ccc(F)cc2)[C@@H](C)[C@H](c2ccccc2)O3)C1 (stereo partly specified) 0.02%
CC(C)[C@H]1COCCS(=O)(=O)N1Cc1ccccc1-c1cccc2c1sc1ccccc12 -8.72%
COc1cccc(CNC(=O)[C@H]2CCCN2C(=O)[C@H]2CCCN2C(=O)C2CCCCC2)c1 -4.66%
C=CCN1C(=O)N(Cc2ccccc2)c2ccccc2S1(=O)=O 10.9%
O=S(=O)(c1cccs1)N1CCCc2nc(-c3ccc(Br)cc3)ccc21 0.45%
COc1ccc(C(CNC(=O)c2ccc(S(=O)(=O)Nc3ccccc3C)cc2)N2CCOCC2)cc1 (stereo unspecified) 1.23%
COc1cccc(CNC(=O)[C@H]2CCCN2C(=O)[C@H]2CCCN2C(=O)c2cc(F)cc(F)c2)c1 6.55%
CC[C@H](NC(=O)[C@H](Cc1ccccc1)NC(=O)[C@H]1O[C@@H](n2cnc3c(=O)[nH]c(N)nc32)[C@H](O)[C@@H]1O)c1ccccc1 3.49%
COC(=O)c1ccc(NC(=O)C(C)N2C(=O)c3ccccc3C2=O)cc1 (stereo unspecified) 2.27%
Cc1ccccc1C(=O)N[C@H](C(=O)N1CCC[C@H]1C(=O)NCc1ccccc1)C(C)C -8.79%
O=c1[nH]c(-c2ccccc2)cn1C1CCN(Cc2ccc(-c3nc4ccc(F)cc4nc3-c3ccccc3)cc2)CC1 6.64%
COc1ccc(C(CNC(=O)c2cccc(NS(=O)(=O)c3ccc(C)c(F)c3)c2)N2CCCC2)cc1 (stereo unspecified) -8.53%
O=C(NCc1ccccc1)[C@H]1CCCN1C(=O)[C@@H]1CCCN1C(=O)c1ccc(Cl)cc1Cl -1.03%
N#Cc1cccc(C(=O)NCC2CCN(C(=O)C(=O)c3cc4ccccc4o3)CC2)c1 -11.4%
CN1C(=O)C(Br)(Br)CC1c1cccnc1 (stereo unspecified) 2.71%
CCCCOCC1CN(CCCC)S(=O)(=O)c2c(Oc3ccc(F)cc3)cccc2O1 (stereo unspecified) -4.17%
O=C(C(=O)N1CCC(CNC(=O)c2cccnc2Cl)CC1)c1cccs1 0.64%
CCOc1ccccc1C(=O)N1CCC[C@@H]1C(=O)N1CCC[C@H]1C(=O)NCc1ccccc1 -4.19%
CN(CCO)c1ccc(/C=N/Nc2nncc3ccccc23)cc1 4.89%
